Laboratory results from paper PMC7862700, “An all-to-all approach to the identification of sequence-specific readers for epigenetic DNA modifications on cytosine”.

Tests used:
Assay in all cases: DAPPL (digital affinity profiling via proximity ligation, sequencing); 10 mM Tris-HCl pH 7.5, 50 mM NaCl, 1 mM DTT, 4% glycerol, room temperature, 30 min; GST-TFs on glutathione beads, 16-mer random dsDNA library, 0.1% formaldehyde crosslink after washing; high values mean tight binding
FLI1 = target: T1, FLI1 (Homo sapiens, UniProt Q01543 1-452); details: protein: recombinant; tags: N-terminal GST; dsDNA, one strand shown
T1 sequence: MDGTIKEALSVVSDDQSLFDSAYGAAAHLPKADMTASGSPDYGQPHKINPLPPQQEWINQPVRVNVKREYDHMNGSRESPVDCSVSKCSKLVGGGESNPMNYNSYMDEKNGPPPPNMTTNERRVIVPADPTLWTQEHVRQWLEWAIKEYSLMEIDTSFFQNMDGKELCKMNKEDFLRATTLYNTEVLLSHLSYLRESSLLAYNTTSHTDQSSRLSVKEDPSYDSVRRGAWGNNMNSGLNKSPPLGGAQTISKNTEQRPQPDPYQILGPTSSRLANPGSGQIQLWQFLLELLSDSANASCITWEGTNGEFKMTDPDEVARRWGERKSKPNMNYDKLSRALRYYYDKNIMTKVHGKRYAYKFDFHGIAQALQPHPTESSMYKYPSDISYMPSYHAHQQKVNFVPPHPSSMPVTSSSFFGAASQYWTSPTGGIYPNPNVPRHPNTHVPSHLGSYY
Outline: (§1)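 After expression in yeast as GST fusions, human transcription factors were bound to glutathione beads, DNA-barcoded and mixed with a tag-only sample. The pools were incubated with 200 nmole of a 16-mer random double-stranded DNA library in Tris/NaCl/DTT/glycerol buffer (30 min, room temperature), washed and crosslinked with 0.1% formaldehyde. Proximity ligation with BsaI/T4 ligase ran for 1 h at 37 °C, before PCR amplification and sequencing on an Illumina NextSeq500. Binding signal is a hexamer's read frequency for a factor divided by its frequency for the tag-only sample.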

ELK1 = target: T2, ELK1 (Homo sapiens, UniProt P19419 1-428); details: protein: recombinant; tags: N-terminal GST; dsDNA, one strand shown
T2 sequence: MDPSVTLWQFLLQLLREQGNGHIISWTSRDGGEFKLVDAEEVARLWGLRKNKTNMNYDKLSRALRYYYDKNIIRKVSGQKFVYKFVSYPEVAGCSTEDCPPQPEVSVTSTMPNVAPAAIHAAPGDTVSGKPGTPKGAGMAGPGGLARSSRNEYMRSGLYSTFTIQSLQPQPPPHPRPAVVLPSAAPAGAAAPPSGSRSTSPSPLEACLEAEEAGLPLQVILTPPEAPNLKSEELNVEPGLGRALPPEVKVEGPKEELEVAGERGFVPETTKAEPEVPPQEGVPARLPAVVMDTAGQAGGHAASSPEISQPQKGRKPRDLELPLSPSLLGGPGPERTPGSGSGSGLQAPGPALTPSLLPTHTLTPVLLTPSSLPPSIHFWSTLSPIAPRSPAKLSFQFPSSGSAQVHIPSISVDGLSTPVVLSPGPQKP
Outline: as §1

GABPA = target: T3, GABPA (Homo sapiens, UniProt Q06546 1-454); details: protein: recombinant; tags: N-terminal GST; dsDNA, one strand shown
T3 sequence: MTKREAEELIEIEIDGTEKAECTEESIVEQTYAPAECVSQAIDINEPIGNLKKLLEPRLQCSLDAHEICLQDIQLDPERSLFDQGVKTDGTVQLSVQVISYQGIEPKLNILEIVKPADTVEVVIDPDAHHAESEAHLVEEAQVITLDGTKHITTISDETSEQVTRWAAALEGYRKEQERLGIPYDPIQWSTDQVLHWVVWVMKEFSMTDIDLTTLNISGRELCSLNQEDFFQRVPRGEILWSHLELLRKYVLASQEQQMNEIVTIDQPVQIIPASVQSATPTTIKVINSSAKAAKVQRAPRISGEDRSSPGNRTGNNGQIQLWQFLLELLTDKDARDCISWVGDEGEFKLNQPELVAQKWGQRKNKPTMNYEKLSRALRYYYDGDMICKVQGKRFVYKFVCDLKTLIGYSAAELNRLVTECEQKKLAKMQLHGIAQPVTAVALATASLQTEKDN
Outline: as §1

ERG = target: T4, ERG (Homo sapiens, UniProt P11308 1-479); details: protein: recombinant; tags: N-terminal GST; dsDNA, one strand shown
T4 sequence: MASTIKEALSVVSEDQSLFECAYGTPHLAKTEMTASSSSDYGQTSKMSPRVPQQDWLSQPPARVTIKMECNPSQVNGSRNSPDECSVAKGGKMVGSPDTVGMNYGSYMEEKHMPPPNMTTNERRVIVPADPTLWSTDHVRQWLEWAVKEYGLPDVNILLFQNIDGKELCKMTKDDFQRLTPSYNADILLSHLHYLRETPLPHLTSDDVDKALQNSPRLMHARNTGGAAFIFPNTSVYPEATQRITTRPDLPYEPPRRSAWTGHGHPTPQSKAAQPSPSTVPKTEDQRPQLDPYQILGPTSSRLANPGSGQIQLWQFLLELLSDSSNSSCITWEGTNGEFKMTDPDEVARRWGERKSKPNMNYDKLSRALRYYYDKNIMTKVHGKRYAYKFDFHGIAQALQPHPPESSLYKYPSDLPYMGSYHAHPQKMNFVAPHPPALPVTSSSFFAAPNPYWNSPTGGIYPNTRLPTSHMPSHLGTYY
Outline: as §1

ELF1 = ELF1 (Homo sapiens, UniProt P32519 1-619); details: protein: recombinant; tags: N-terminal GST; dsDNA, one strand shown
Outline: as §1

EHF = target: T5, EHF (Homo sapiens, UniProt Q9NZC4 1-300); details: protein: recombinant; tags: N-terminal GST; dsDNA, one strand shown
T5 sequence: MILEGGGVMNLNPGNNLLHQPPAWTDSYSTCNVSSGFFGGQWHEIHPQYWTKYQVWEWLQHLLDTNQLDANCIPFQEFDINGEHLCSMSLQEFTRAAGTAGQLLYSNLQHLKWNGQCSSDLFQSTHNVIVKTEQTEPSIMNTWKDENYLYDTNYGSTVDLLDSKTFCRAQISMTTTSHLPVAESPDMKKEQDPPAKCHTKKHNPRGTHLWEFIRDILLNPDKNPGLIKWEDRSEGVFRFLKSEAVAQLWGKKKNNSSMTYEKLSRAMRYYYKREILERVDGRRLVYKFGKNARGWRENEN
Outline: as §1

SPI1 = SPI1 (Homo sapiens, UniProt P17947 1-270); details: protein: recombinant; tags: N-terminal GST; dsDNA, one strand shown
Outline: as §1

SPIB = SPIB (Homo sapiens, UniProt Q01892 1-262); details: protein: recombinant; tags: N-terminal GST; dsDNA, one strand shown
Outline: as §1

ELK3 = target: T6, ELK3 (Homo sapiens, UniProt P41970 1-407); details: protein: recombinant; tags: N-terminal GST; dsDNA, one strand shown
T6 sequence: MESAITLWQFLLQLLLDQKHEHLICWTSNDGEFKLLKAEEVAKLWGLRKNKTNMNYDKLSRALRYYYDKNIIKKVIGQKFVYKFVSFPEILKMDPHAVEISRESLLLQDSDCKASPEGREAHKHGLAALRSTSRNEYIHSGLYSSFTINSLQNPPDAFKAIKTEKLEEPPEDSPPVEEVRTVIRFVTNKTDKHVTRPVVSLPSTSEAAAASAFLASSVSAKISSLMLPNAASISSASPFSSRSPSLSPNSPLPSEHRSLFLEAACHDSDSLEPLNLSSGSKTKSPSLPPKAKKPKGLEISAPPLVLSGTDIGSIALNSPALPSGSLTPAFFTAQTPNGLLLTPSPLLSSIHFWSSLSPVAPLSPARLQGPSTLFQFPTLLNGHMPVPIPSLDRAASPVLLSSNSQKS
Outline: as §1

FEV = target: T7, FEV (Homo sapiens, UniProt Q99581 1-238); details: protein: recombinant; tags: N-terminal GST; dsDNA, one strand shown
T7 sequence: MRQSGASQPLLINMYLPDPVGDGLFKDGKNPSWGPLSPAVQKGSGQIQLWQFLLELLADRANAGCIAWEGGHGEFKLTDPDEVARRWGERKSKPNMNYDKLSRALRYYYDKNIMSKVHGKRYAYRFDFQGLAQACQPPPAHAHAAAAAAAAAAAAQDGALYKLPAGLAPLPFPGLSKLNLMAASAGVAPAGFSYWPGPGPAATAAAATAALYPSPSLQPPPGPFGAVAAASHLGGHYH
Outline: as §1

ETV5 = ETV5 (Homo sapiens, UniProt P41161 1-510); details: protein: recombinant; tags: N-terminal GST; dsDNA, one strand shown
Outline: as §1

HSF1 = HSF1 (Homo sapiens, UniProt Q00613 1-529); details: protein: recombinant; tags: N-terminal GST; chain copies: 3; dsDNA, one strand shown
Outline: as §1

SPIC = target: T8, SPIC (Homo sapiens, UniProt Q8N5J4 1-248); details: protein: recombinant; tags: N-terminal GST; dsDNA, one strand shown
T8 sequence: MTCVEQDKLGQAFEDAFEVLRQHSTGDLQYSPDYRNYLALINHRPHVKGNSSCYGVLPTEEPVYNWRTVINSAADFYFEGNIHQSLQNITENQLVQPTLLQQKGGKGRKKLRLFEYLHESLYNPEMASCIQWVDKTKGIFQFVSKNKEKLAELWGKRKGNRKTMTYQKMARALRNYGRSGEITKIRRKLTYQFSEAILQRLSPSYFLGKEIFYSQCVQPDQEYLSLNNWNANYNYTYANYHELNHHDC
Outline: as §1

ELF4 = ELF4 (Homo sapiens, UniProt Q99607 1-663); details: protein: recombinant; tags: N-terminal GST; dsDNA, one strand shown
Outline: as §1

ELK4 = target: T9, ELK4 (Homo sapiens, UniProt P28324-2 1-405); details: protein: recombinant; tags: N-terminal GST; dsDNA, one strand shown
T9 sequence: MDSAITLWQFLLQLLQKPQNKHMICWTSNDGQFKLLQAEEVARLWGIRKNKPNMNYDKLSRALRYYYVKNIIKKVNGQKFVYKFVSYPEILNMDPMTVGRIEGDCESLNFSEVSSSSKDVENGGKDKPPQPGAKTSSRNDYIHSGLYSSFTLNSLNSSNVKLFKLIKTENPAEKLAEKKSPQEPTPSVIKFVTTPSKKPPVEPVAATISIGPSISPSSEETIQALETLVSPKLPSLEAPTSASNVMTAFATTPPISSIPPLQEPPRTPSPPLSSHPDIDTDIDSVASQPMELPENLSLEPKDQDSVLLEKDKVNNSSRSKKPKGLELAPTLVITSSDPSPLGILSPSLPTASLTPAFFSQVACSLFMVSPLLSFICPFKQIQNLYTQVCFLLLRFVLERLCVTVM
Outline: as §1

ETV2 = target: T10, ETV2 (Homo sapiens, UniProt O00321 1-342); details: protein: recombinant; tags: N-terminal GST; dsDNA, one strand shown
T10 sequence: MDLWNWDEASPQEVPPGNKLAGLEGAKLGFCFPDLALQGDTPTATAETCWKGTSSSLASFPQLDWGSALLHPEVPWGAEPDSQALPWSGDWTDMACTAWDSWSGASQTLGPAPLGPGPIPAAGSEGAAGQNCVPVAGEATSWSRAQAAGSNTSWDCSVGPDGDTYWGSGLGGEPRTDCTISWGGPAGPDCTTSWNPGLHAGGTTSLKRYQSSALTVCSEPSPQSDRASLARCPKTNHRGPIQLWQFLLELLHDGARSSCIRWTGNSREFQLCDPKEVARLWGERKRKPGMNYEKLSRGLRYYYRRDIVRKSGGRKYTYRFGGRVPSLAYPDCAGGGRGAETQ
Outline: as §1

ELF3 = target: T11, ELF3 (Homo sapiens, UniProt P78545 1-371); details: protein: recombinant; tags: N-terminal GST; dsDNA, one strand shown
T11 sequence: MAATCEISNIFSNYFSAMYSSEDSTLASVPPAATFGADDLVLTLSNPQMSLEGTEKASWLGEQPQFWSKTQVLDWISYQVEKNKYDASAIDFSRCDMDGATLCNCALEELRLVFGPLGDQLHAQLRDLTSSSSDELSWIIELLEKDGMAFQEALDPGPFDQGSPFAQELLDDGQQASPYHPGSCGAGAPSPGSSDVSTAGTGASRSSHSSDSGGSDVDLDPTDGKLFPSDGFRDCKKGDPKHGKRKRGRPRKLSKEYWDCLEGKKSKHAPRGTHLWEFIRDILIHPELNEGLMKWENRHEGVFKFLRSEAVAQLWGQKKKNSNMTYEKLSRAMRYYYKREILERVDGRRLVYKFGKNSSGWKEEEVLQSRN
Outline: as §1

CRX = CRX (Homo sapiens, UniProt O43186 1-299); details: protein: recombinant; tags: N-terminal GST; dsDNA, one strand shown
Outline: as §1

ETV1 = ETV1 (Homo sapiens, UniProt P50549 1-477); details: protein: recombinant; tags: N-terminal GST; dsDNA, one strand shown
Outline: as §1

Sequence of CRX (O43186 whole entry): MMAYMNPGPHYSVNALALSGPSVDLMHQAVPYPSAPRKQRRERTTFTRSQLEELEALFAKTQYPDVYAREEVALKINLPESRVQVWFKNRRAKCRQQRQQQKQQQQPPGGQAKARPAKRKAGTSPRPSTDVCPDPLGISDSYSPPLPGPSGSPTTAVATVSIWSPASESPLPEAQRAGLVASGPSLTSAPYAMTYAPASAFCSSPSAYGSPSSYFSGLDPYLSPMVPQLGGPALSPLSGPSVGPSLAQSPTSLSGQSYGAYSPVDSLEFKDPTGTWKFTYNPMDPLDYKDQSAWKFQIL
Sequence of HSF1 (Q00613 whole entry): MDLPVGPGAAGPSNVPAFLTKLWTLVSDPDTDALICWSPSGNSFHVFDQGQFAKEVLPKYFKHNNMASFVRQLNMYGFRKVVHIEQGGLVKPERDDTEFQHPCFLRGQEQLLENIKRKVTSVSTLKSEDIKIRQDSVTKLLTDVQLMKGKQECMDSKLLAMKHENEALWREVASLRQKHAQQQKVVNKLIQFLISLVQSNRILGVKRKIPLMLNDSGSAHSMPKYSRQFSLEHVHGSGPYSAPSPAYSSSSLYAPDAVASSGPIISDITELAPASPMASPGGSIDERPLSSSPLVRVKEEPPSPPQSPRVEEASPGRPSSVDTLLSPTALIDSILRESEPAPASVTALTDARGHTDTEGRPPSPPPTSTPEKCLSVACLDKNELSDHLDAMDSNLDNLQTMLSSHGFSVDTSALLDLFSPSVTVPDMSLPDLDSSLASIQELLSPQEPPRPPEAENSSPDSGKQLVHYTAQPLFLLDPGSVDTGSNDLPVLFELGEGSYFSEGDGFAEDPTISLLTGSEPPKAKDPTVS
Sequence of ETV5 (P41161 whole entry): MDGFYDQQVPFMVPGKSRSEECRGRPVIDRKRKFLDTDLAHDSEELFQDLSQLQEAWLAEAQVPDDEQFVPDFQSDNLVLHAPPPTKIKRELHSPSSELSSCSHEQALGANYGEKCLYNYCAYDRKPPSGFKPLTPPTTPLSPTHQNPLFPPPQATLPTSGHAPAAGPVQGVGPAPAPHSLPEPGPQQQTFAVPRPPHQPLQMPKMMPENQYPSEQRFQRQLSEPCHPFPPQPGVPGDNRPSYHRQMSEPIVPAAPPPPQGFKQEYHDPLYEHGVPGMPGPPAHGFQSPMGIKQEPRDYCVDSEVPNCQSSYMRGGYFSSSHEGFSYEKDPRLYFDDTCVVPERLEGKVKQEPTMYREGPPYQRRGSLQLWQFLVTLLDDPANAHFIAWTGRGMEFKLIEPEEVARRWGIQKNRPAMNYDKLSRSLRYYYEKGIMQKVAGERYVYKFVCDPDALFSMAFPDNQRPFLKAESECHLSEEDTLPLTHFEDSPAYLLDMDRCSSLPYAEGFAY
Sequence of SPIB (Q01892 whole entry): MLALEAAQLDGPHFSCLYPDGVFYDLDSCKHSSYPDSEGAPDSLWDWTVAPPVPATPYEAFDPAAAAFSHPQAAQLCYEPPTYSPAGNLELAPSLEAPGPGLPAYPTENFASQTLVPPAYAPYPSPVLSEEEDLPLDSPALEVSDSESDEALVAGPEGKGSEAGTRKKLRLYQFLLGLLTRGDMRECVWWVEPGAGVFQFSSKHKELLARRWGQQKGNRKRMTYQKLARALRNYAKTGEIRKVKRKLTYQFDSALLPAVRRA
Sequence of ELF4 (Q99607 whole entry): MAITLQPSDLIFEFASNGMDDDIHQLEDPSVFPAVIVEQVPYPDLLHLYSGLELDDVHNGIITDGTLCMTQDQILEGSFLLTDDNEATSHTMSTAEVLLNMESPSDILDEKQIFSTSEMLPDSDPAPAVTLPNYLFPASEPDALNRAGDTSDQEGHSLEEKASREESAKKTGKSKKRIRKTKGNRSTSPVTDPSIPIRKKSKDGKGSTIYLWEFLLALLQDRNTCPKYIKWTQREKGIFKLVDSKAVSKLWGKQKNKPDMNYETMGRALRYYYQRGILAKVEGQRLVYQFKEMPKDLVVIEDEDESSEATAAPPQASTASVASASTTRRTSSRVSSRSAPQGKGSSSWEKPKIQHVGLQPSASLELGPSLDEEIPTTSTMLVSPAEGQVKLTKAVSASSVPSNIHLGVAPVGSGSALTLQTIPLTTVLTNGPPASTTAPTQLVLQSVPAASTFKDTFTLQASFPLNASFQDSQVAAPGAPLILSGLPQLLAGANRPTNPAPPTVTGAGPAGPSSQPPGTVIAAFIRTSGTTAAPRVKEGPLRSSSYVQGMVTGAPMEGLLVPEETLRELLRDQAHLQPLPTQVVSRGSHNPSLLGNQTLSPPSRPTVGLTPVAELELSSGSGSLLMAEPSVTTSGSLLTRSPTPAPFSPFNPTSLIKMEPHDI
Sequence of ETV1 (P50549 whole entry): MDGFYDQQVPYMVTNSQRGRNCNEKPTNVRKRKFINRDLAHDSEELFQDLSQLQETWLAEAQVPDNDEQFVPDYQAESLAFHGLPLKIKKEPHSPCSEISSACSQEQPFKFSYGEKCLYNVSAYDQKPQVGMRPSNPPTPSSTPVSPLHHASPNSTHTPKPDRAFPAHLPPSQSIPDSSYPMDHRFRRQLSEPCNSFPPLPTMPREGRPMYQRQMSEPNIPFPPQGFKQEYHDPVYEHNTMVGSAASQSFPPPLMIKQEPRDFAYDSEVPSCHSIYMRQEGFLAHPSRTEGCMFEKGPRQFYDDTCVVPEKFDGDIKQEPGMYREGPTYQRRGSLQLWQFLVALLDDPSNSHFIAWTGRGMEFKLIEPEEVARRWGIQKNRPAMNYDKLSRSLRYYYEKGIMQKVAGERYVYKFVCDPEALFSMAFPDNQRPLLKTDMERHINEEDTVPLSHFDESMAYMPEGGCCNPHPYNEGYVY
Sequence of ELF1 (P32519 whole entry): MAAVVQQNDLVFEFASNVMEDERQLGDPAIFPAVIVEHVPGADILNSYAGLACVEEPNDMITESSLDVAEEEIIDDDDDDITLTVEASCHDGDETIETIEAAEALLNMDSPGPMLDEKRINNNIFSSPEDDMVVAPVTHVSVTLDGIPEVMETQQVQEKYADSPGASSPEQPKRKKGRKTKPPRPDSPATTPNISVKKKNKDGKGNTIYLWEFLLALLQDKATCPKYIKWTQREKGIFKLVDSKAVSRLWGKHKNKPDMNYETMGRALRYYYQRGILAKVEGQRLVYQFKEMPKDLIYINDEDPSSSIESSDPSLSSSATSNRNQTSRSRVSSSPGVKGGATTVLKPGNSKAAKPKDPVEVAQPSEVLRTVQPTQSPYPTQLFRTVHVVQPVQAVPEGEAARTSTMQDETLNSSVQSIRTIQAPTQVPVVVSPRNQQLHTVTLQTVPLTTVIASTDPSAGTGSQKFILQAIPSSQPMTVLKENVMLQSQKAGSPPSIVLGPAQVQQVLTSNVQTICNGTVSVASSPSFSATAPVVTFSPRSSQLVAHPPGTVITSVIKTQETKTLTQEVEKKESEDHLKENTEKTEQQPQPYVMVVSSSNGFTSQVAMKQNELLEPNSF

TCTTTT
binding signal (FLI1): 1.46 fold enrichment (6-mer frequency, TF over GST control)
binding signal (ELK1): 1.38 fold enrichment (6-mer frequency, TF over GST control)
binding signal (GABPA): 1.45 fold enrichment (6-mer frequency, TF over GST control)
binding signal (ERG): 1.36 fold enrichment (6-mer frequency, TF over GST control)
binding signal (ELF1): 1.47 fold enrichment (6-mer frequency, TF over GST control)
binding signal (EHF): 1.53 fold enrichment (6-mer frequency, TF over GST control)
binding signal (SPI1): 2.09 fold enrichment (6-mer frequency, TF over GST control)
binding signal (SPIB): 1.61 fold enrichment (6-mer frequency, TF over GST control)
binding signal (ELK3): 1.51 fold enrichment (6-mer frequency, TF over GST control)
binding signal (FEV): 1.44 fold enrichment (6-mer frequency, TF over GST control)
binding signal (ETV5): 1.4 fold enrichment (6-mer frequency, TF over GST control)
binding signal (HSF1): 1.66 fold enrichment (6-mer frequency, TF over GST control)
binding signal (SPIC): 1.55 fold enrichment (6-mer frequency, TF over GST control)
binding signal (ELF4): 1.54 fold enrichment (6-mer frequency, TF over GST control)
binding signal (ELK4): 1.22 fold enrichment (6-mer frequency, TF over GST control)
binding signal (ETV2): 1.42 fold enrichment (6-mer frequency, TF over GST control)
binding signal (ELF3): 1.41 fold enrichment (6-mer frequency, TF over GST control)
binding signal (CRX): 1.59 fold enrichment (6-mer frequency, TF over GST control)
binding signal (ETV1): 1.47 fold enrichment (6-mer frequency, TF over GST control)
